In PubChem BioAssay one finds differential viability (reversal) and viability data, which are given here for 40 compounds.

Calls of active or inactive are those of the source.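 The calls were made as follows: active = viability loss from added drug above about 55%, and viability with drug at most 40%, in both replicates (limit read from the data, passing the limit was not always enough); inconclusive = both conditions met in only one replicate; inactive = neither replicate meets both conditions.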

The term viability denotes a read-out of living cells in per cent, often relative to untreated cells.

The first experiment can be described thus: reversal of MRP1-mediated doxorubicin resistance, pilot screen, H69AR cells, doxorubicin co-treatment (AID 601). The note with it: H69AR cells + 2 uM doxorubicin, CellTiter-Glo, 72 h; at 10 µM; stronger effect = higher value. For orientation: Cellular ATP, detected with luciferase, serves as a proxy for viable cell number.
Turning to `CCC(=O)Nc1c2c(nn1-c1ccccc1C)CSC2`, the differential viability (reversal) is 12.8% (inactive).
As for `CCOC(=O)C1CCN(C(=O)COc2ccc(Cl)cc2Cl)CC1`, the differential viability (reversal) is 10.2% (inactive).
Regarding `CC1CC(=O)C2=C(C1)OC(N)=C(C#N)C2c1coc2ccccc2c1=O` (stereo not given), the differential viability (reversal) is 10.6% (inactive).
As for `CN(C1CCS(=O)(=O)C1)S(=O)C12CC3CC(CC(C3)C1)C2` (stereo not given), the differential viability (reversal) is 3.66% (inactive).
With `S=c1[nH]nc(Cc2ccccc2)n1-c1ccccc1`, the differential viability (reversal) is 6.14% (inactive).
For `Cc1cccc(Cc2nnc(NC(=O)c3cccc(S(=O)(=O)N4CCOCC4)c3)s2)c1`, the differential viability (reversal) was -2.97% (inactive).
The same measure, in the same setting: the figure for `COC(=O)[C@H](C)NC(=O)Nc1cc(OC)ccc1OC` is 25% (inactive).
`COc1ccccc1NC(=O)C1=C(C)Nc2nnnn2C1c1ccccc1OC` (stereo not given): the differential viability (reversal) was 10.4% (inactive).
With `Cn1c(CNc2nc(-c3ccccc3)cs2)nnc1SCC(=O)N1CCc2ccccc21`, the differential viability (reversal) was 9.91% (inactive).
Still for that read-out and setting: the figure for `CCOC(=O)N1CCN(C(=O)c2n[nH]c(=O)c3ccccc23)CC1` is 1.86% (inactive); for `O=C(CN1CCCN(S(=O)(=O)c2ccc(Br)cc2)CC1)Nc1ccc2cn[nH]c2c1` it is -13.3% (inactive).
The same measure, in the same setting: the figure for `O=C(OCc1ccccc1F)c1ccc2c(c1)OCCO2` is 9.29% (inactive); for `CCN(CC)S(=O)(=O)c1ccc2c(c1)nc(SCC(=O)NC1CC1)n2-c1ccccc1OC` it is 14.2% (inactive).
On the same count and under the same terms, the figure for `CCC(Sc1nc2sc(C(=O)OC)c(C)c2c(=O)n1N)C(=O)NCC1CCCO1` (stereo not given) is -5.51% (inactive); for `O=C(COc1ccccc1)Nc1ccc(-c2nnc(-c3ccco3)o2)cc1` it is 8.73% (inactive); for `O=C(CSc1nnnn1C1CCCC1)Nc1cccc(NC(=O)c2ccco2)c1` it is 13.4% (inactive).
For `CCCCCc1c(O)nc(SCC(=O)NCC2CCCO2)[nH]c1=O` (stereo not given), the differential viability (reversal) is 12.2% (inactive).
Same read-out and setting: the figure for `c1ccc(N=P(c2nc3ccccc3o2)(N2CCOCC2)N2CCOCC2)cc1` is 1.96% (inactive); for `Cc1nn(S(=O)(=O)N2CCCCC2)c(C)c1Br` it is 5.13% (inactive).
On the same count and under the same terms, the figure for `Cc1cc2oc(=O)cc(C)c2c(=O)o1` is 11.2% (inactive); for `N#CCCn1ccc(NC(=O)c2ccc(Cl)cc2)n1` it is 8.88% (inactive).
Same read-out and setting: the figure for `S=c1[nH]nc(-c2ccco2)n1-c1cccc2ccccc12` is 3.69% (inactive).
Take `CCOC(=O)c1c(-c2ccc(C)o2)csc1NC(=O)COC(=O)c1cccs1`: the differential viability (reversal) was 5.23% (inactive).
Same read-out and setting: the figure for `CCOc1cc2[nH]c(=O)n(CCCCC(=O)N3CCCCCC3)c(=O)c2cc1OCC` is 2.38% (inactive); for `Clc1ccc(-n2ncc3c(NCCCn4ccnc4)ncnc32)cc1` it is 11.3% (inactive).
Still for that read-out and setting: the figure for `COc1ccc(OC)c(C2C3=C(CCCC3=O)Nc3c2c(=O)n(C)c(=O)n3C)c1` (stereo not given) is -5.08% (inactive); for `COc1ccc(NC(=O)CN2CCN(CC(=O)Nc3cc(OC)cc(OC)c3)CC2)cc1` it is -5.3% (inactive); for `Clc1cc2c(c(Cn3cnc4ccccc43)c1)OCOC2` it is 6.4% (inactive).
On the same count and under the same terms, the figure for `N#Cc1c2n(c(=S)n(-c3ccccn3)c1=O)CCCCC2` is -5.17% (inactive); for `N#Cc1c(NC(=O)c2ccc(Br)o2)n(-c2ccccc2)c2nc3ccccc3nc12` it is -0.255% (inactive).
Turning to `COCCn1nnnc1C(c1ccc(OC)cc1)N1CCN(c2ccccc2F)CC1` (stereo not given), the differential viability (reversal) is 9.91% (inactive).
The same measure, in the same setting: the figure for `COc1cc(-c2nnc(SCc3c(F)cccc3Cl)o2)cc(OC)c1OC` is 3.85% (inactive); for `COC(=O)Cc1c(C)nc2nc(-c3ccco3)[nH]n2c1=O` it is 8.05% (inactive).
As to `CCOC(=O)CSc1nc2cccnc2n1-c1ccc(F)cc1`, the differential viability (reversal) is 9.83% (inactive).
The same measure, in the same setting: the figure for `COCCn1c(NCc2ccc(C)cc2)nc2c1c(=O)[nH]c(=O)n2C` is 7.44% (inactive).
For `Clc1ccc2nc(N3CCCCC3)[nH]c2c1`, the differential viability (reversal) is 11.6% (inactive).
Same read-out and setting: the figure for `Cc1nnc(C)c2c(C)n(-c3ccc(Br)cc3)c(C)c12` is 17.2% (inactive); for `O=C(NCC(F)(F)F)N1CCOCC1` it is 8.42% (inactive); for `O=C(O)CC1SC(=Nc2cccc(C(F)(F)F)c2)NC1=O` (stereo not given) it is 9.34% (inactive).
Still for that read-out and setting: the figure for `COc1ccc2c(c1)OC(O)(C(F)F)CC2=O` (stereo not given) is 2.35% (inactive).

Still in this experiment, the particulars now being: H69AR cells + 2 uM doxorubicin, CellTiter-Glo, 72 h; measured here: viability with 2 uM doxorubicin; at 10 µM; stronger effect = lower value.
Consider `CCC(=O)Nc1c2c(nn1-c1ccccc1C)CSC2`, for which the viability worked out at 89.4%.
Still for that read-out and setting: the figure for `CCOC(=O)C1CCN(C(=O)COc2ccc(Cl)cc2Cl)CC1` is 86.1%.
Take `CC1CC(=O)C2=C(C1)OC(N)=C(C#N)C2c1coc2ccccc2c1=O` (stereo not given): the viability came out at 86.7%.
Still for that read-out and setting: the figure for `CN(C1CCS(=O)(=O)C1)S(=O)C12CC3CC(CC(C3)C1)C2` (stereo not given) is 96.3%; for `S=c1[nH]nc(Cc2ccccc2)n1-c1ccccc1` it is 86.7%; for `Cc1cccc(Cc2nnc(NC(=O)c3cccc(S(=O)(=O)N4CCOCC4)c3)s2)c1` it is 82.2%.
For `COC(=O)[C@H](C)NC(=O)Nc1cc(OC)ccc1OC`, the viability turned out to be 50.1%.
The same measure, in the same setting: the figure for `COc1ccccc1NC(=O)C1=C(C)Nc2nnnn2C1c1ccccc1OC` (stereo not given) is 88.5%; for `Cn1c(CNc2nc(-c3ccccc3)cs2)nnc1SCC(=O)N1CCc2ccccc21` it is 83.4%; for `CCOC(=O)N1CCN(C(=O)c2n[nH]c(=O)c3ccccc23)CC1` it is 89.8%.
On the same count and under the same terms, the figure for `O=C(CN1CCCN(S(=O)(=O)c2ccc(Br)cc2)CC1)Nc1ccc2cn[nH]c2c1` is 20.5%.
For `O=C(OCc1ccccc1F)c1ccc2c(c1)OCCO2`, the viability was 82.7%.
The same measure, in the same setting: the figure for `CCN(CC)S(=O)(=O)c1ccc2c(c1)nc(SCC(=O)NC1CC1)n2-c1ccccc1OC` is 77.1%.
On the same count and under the same terms, the figure for `CCC(Sc1nc2sc(C(=O)OC)c(C)c2c(=O)n1N)C(=O)NCC1CCCO1` (stereo not given) is 87.7%.
Same read-out and setting: the figure for `O=C(COc1ccccc1)Nc1ccc(-c2nnc(-c3ccco3)o2)cc1` is 86.8%.
With `O=C(CSc1nnnn1C1CCCC1)Nc1cccc(NC(=O)c2ccco2)c1`, the viability was 97%.
On the same count and under the same terms, the figure for `CCCCCc1c(O)nc(SCC(=O)NCC2CCCO2)[nH]c1=O` (stereo not given) is 93%.
Still for that read-out and setting: the figure for `c1ccc(N=P(c2nc3ccccc3o2)(N2CCOCC2)N2CCOCC2)cc1` is 89.4%; for `Cc1nn(S(=O)(=O)N2CCCCC2)c(C)c1Br` it is 97.1%; for `Cc1cc2oc(=O)cc(C)c2c(=O)o1` it is 96.6%.
Consider `N#CCCn1ccc(NC(=O)c2ccc(Cl)cc2)n1`, for which the viability amounted to 88.1%.
For `S=c1[nH]nc(-c2ccco2)n1-c1cccc2ccccc12`, the viability amounted to 93.2%.
Still for that read-out and setting: the figure for `CCOC(=O)c1c(-c2ccc(C)o2)csc1NC(=O)COC(=O)c1cccs1` is 79.2%; for `CCOc1cc2[nH]c(=O)n(CCCCC(=O)N3CCCCCC3)c(=O)c2cc1OCC` it is 74.4%; for `Clc1ccc(-n2ncc3c(NCCCn4ccnc4)ncnc32)cc1` it is 82.2%.
On the same count and under the same terms, the figure for `COc1ccc(OC)c(C2C3=C(CCCC3=O)Nc3c2c(=O)n(C)c(=O)n3C)c1` (stereo not given) is 107%; for `COc1ccc(NC(=O)CN2CCN(CC(=O)Nc3cc(OC)cc(OC)c3)CC2)cc1` it is 88.4%.
For `Clc1cc2c(c(Cn3cnc4ccccc43)c1)OCOC2`, the viability was found to be 91.6%.
Still for that read-out and setting: the figure for `N#Cc1c2n(c(=S)n(-c3ccccn3)c1=O)CCCCC2` is 91.1%; for `N#Cc1c(NC(=O)c2ccc(Br)o2)n(-c2ccccc2)c2nc3ccccc3nc12` it is 85.5%.
Same read-out and setting: the figure for `COCCn1nnnc1C(c1ccc(OC)cc1)N1CCN(c2ccccc2F)CC1` (stereo not given) is 79.8%; for `COc1cc(-c2nnc(SCc3c(F)cccc3Cl)o2)cc(OC)c1OC` it is 81.3%; for `COC(=O)Cc1c(C)nc2nc(-c3ccco3)[nH]n2c1=O` it is 90.6%.
On the same count and under the same terms, the figure for `CCOC(=O)CSc1nc2cccnc2n1-c1ccc(F)cc1` is 92.4%; for `COCCn1c(NCc2ccc(C)cc2)nc2c1c(=O)[nH]c(=O)n2C` it is 99.5%; for `Clc1ccc2nc(N3CCCCC3)[nH]c2c1` it is 80.3%.
As to `Cc1nnc(C)c2c(C)n(-c3ccc(Br)cc3)c(C)c12`, the viability is 87.2%.
The same measure, in the same setting: the figure for `O=C(NCC(F)(F)F)N1CCOCC1` is 91.8%; for `O=C(O)CC1SC(=Nc2cccc(C(F)(F)F)c2)NC1=O` (stereo not given) it is 93.2%.
Same read-out and setting: the figure for `COc1ccc2c(c1)OC(O)(C(F)F)CC2=O` (stereo not given) is 91.2%.
